Active and inactive are the calls of the source. How the source made its calls: active means hit-call score of the fitted dose curve at least 0.9, where 1 is the maximum; inactive means score below 0.9.
Columns and labels:
Settings in all cases: mRNA level, 48 h; actives raise or lower the signal
[1] = read-out: Cyclin D1 (CCND1), CCND1 (gene 595); assay: LTEA_HepaRG_CCND1: Life Technologies and Expression Analysis (LTEA) Assay for Cyclin D1 (CCND1) using HepaRG (AID 2283451);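 on AC50: differentiated human HepaRG liver cells in serum-free induction medium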
Procedure, shortened: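 Expression of CCND1 was quantified by qRT-PCR on Fluidigm arrays using ACTB, GAPDH and POLR2A as reference genes. HepaRG cultures, plated 48 h beforehand, were dosed for 48 h at up to 100 uM (half-log, 8 points) in 0.5% DMSO.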

[2] = read-out: catalase (CAT), CAT (gene 847); assay: LTEA_HepaRG_CAT: Life Technologies and Expression Analysis (LTEA) Assay for catalase (CAT) using HepaRG (AID 2283452)
Procedure, shortened: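 HepaRG cells in serum-free induction medium, 0.5% DMSO vehicle, exposed 48 h in duplicate over 8 half-log concentrations from 100 uM. CAT mRNA measured by qRT-PCR, normalized to ACTB, GAPDH, POLR2A; bidirectional fit versus DMSO.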

[3] = read-out: flavin-containing dimethylaniline monooxygenases 3 (FMO3), FMO3 (gene 2328); assay: LTEA_HepaRG_FMO3: Life Technologies and Expression Analysis (LTEA) Assay for flavin-containing dimethylaniline monooxygenases 3 (FMO3) using HepaRG (AID 2283453);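 further: differentiated human HepaRG liver cells in serum-free induction medium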
Procedure, shortened: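 FMO3 transcript quantified by TaqMan qRT-PCR against three housekeeping genes after 48 h chemical exposure of HepaRG cells. Eight-point half-log series, top 100 uM, 0.5% DMSO vehicle; phenobarbital 1mM induction control; up- or down-regulation fitted.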

[4] = read-out: Cytochrome P450 (CYP1A1), CYP1A1 (gene 1543); assay: LTEA_HepaRG_CYP1A1: Life Technologies and Expression Analysis (LTEA) Assay for Cytochrome P450 (CYP1A1) using HepaRG (AID 2283454)
Procedure, shortened: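 CYP1A1 transcript levels measured by Fluidigm qRT-PCR against three housekeeping genes, 48 h after chemical dosing of human HepaRG cells (highest concentration 100 uM, half-log steps, 0.5% DMSO vehicle). Gain or loss of signal fitted relative to DMSO.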

[5] = read-out: CFLAR gene, CFLAR (gene 8837); assay: LTEA_HepaRG_CFLAR: Life Technologies and Expression Analysis (LTEA) Assay for CFLAR gene using HepaRG (AID 2283455)
Procedure, shortened: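 qRT-PCR read-out (Fluidigm/TaqMan) of CFLAR mRNA, normalized to three housekeeping genes, in differentiated human HepaRG cells after 48 h chemical exposure; 8-point half-log series from 100 uM in 0.5% DMSO; bidirectional curve fitting versus DMSO.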

[6] = read-out: Forkhead box O1 (FOXO1), FOXO1 (gene 2308); assay: LTEA_HepaRG_FOXO1: Life Technologies and Expression Analysis (LTEA) Assay for Forkhead box O1 (FOXO1) using HepaRG (AID 2283456)
Procedure, shortened: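 HepaRG, 48 h exposure, 8-pt half-log series from 100 uM in 0.5% DMSO, duplicates; Fluidigm qRT-PCR mRNA, housekeeping-normalised; bidirectional fit vs DMSO baseline.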

[7] = read-out: growth arrest and DNA damage 45 (GADD45A), GADD45A (gene 1647); assay: LTEA_HepaRG_GADD45A: Life Technologies and Expression Analysis (LTEA) Assay for growth arrest and DNA damage 45 (GADD45A) using HepaRG (AID 2283458)
Procedure, shortened: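 GADD45A expression was measured by TaqMan qRT-PCR against three housekeeping genes (ACTB, GAPDH, POLR2A) after 48 h treatment of HepaRG cells. Eight-point half-log series up to 100 uM in 0.5% DMSO, run in duplicate.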

[8] = read-out: Forkhead box O3 (FOXO3), FOXO3 (gene 2309); assay: LTEA_HepaRG_FOXO3: Life Technologies and Expression Analysis (LTEA) Assay for Forkhead box O3 (FOXO3) using HepaRG (AID 2283459)
Procedure, shortened: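 qRT-PCR readout of FOXO3 transcript, normalized to three housekeeping genes (ACTB, GAPDH, POLR2A); gain or loss fitted against 0.5% DMSO vehicle. HepaRG cells, 48 h chemical exposure, 8-point half-log series, top 100 uM.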

[9] = read-out: ABC Transporter (ABCB1), ABCB1 (gene 5243); assay: LTEA_HepaRG_ABCB1: Life Technologies and Expression Analysis (LTEA) Assay for ABC Transporter (ABCB1) using HepaRG (AID 2283460)
Procedure, shortened: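 HepaRG, 48 h exposure, 8-pt half-log series from 100 uM, 0.5% DMSO vehicle, duplicates. Readout: ABCB1 transcript by Fluidigm TaqMan qRT-PCR, housekeeping-normalized; bidirectional curve fit vs DMSO baseline.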

[10] = read-out: ABC Transporter (ABCC3), ABCC3 (gene 8714); assay: LTEA_HepaRG_ABCC3: Life Technologies and Expression Analysis (LTEA) Assay for ABC Transporter (ABCC3) using HepaRG (AID 2283462)
Procedure, shortened: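 Transcript level by TaqMan qRT-PCR, normalised to three housekeeping genes, fitted in both directions relative to vehicle. Chemicals tested in duplicate at eight half-log concentrations up to 100 uM for 48 h on HepaRG cells (0.5% DMSO).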

[11] = read-out: ABC Transporter (ABCB11), ABCB11 (gene 8647); assay: LTEA_HepaRG_ABCB11: Life Technologies and Expression Analysis (LTEA) Assay for ABC Transporter (ABCB11) using HepaRG (AID 2283463)
Procedure, shortened: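 HepaRG, 48 h exposure, 8-pt half-log CRC top 100 uM, 0.5% DMSO vehicle, duplicates. Readout: TaqMan qRT-PCR of ABCB11 mRNA, housekeeping-normalized (ACTB/GAPDH/POLR2A). Bidirectional fit vs DMSO baseline.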

[12] = read-out: ABC Transporter (ABCC2), ABCC2 (gene 1244); assay: LTEA_HepaRG_ABCC2: Life Technologies and Expression Analysis (LTEA) Assay for ABC Transporter (ABCC2) using HepaRG (AID 2283464)
Procedure, shortened: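 Endpoint is ABCC2 transcript level from qRT-PCR, normalized to three housekeeping genes and fitted bidirectionally relative to DMSO. Human HepaRG cells received test chemical for 48 h at up to 100 uM (8 points, half-log steps, 0.5% DMSO), duplicate wells.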

[13] = read-out: Broad substrate specificity ATP-binding cassette transporter ABCG2 (Homo sapiens) (UniProt Q9UNQ0); assay: LTEA_HepaRG_ABCG2: Life Technologies and Expression Analysis (LTEA) Assay for ABC Transporter (ABCG2) using HepaRG (AID 2283465)
Procedure, shortened: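 HepaRG, 48 h exposure, 8-pt half-log series from 100 uM, 0.5% DMSO vehicle, duplicates. Readout: ABCG2 transcript by qRT-PCR (Fluidigm array), housekeeping-normalized; bidirectional curve fit relative to DMSO baseline.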

[14] = read-out: Peroxisomal acyl-coenzyme A oxidase 1 (ACOX1) gene, ACOX1 (gene 51); assay: LTEA_HepaRG_ACOX1: Life Technologies and Expression Analysis (LTEA) Assay for Peroxisomal acyl-coenzyme A oxidase 1 (ACOX1) gene using HepaRG (AID 2283467)
Procedure, shortened: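 HepaRG, 48 h chemical exposure, 8-pt half-log series from 100 uM top, 0.5% DMSO vehicle, duplicates. Readout: ACOX1 mRNA by Fluidigm qRT-PCR, housekeeping-normalized; bidirectional fit vs DMSO baseline.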

[15] = read-out: Alkaline Phosphatase, Placental (ALPP) gene, ALPP (gene 250); assay: LTEA_HepaRG_ALPP: Life Technologies and Expression Analysis (LTEA) Assay for Alkaline Phosphatase, Placental (ALPP) gene using HepaRG (AID 2283468);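 on AC50: differentiated human HepaRG liver cells in serum-free induction medium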
Procedure, shortened: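 ALPP transcript level, measured by qRT-PCR and normalized to three housekeeping genes (ACTB, GAPDH, POLR2A), after 48 h dosing of differentiated HepaRG in serum-free induction medium. Top concentration 100 uM with half-log dilutions (8 points, 0.5% DMSO, duplicates); bidirectional fitting relative to DMSO.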

[16] = read-out: Bcl-2 (BAD) gene, BAD (gene 572); assay: LTEA_HepaRG_BAD: Life Technologies and Expression Analysis (LTEA) Assay for Bcl-2 (BAD) gene using HepaRG (AID 2283469)
Procedure, shortened: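 HepaRG, 48 h exposure, 8-pt half-log curve from 100 uM in 0.5% DMSO, duplicates. Readout: TaqMan qRT-PCR for BAD mRNA, housekeeping-normalised (ACTB/GAPDH/POLR2A); gain or loss fitted against DMSO baseline.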

[17] = read-out: Bcl-2 (BAX) gene, BAX (gene 581); assay: LTEA_HepaRG_BAX: Life Technologies and Expression Analysis (LTEA) Assay for Bcl-2 (BAX) gene using HepaRG (AID 2283470)
Procedure, shortened: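 Gene expression measured by Fluidigm qRT-PCR with three housekeeping genes for normalisation. HepaRG cells, plated 48 h beforehand, treated 48 h at up to 100 uM (8-point, half-log) in 0.5% DMSO. Bidirectional fitting versus DMSO.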

[18] = read-out: growth arrest and DNA damage 45 (GADD45B), GADD45B (gene 4616); assay: LTEA_HepaRG_GADD45B: Life Technologies and Expression Analysis (LTEA) Assay for growth arrest and DNA damage 45 (GADD45B) using HepaRG (AID 2283461)
Procedure, shortened: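 Transcript level quantified by Fluidigm TaqMan qRT-PCR with three housekeeping genes for normalization, analyzed for up- or down-regulation against 0.5% DMSO. HepaRG cultures dosed 48 h at eight half-log concentrations up to 100 uM, duplicates.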

[19] = read-out: ATP-citrate lyase (ACLY), ACLY (gene 47); assay: LTEA_HepaRG_ACLY: Life Technologies and Expression Analysis (LTEA) Assay for ATP-citrate lyase (ACLY) using HepaRG (AID 2283466)
Procedure, shortened: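 qRT-PCR readout of ACLY transcript after 48 h chemical treatment of HepaRG cells; expression normalized to three housekeeping genes. Eight-point half-log series, highest 100 uM, 0.5% DMSO vehicle. Gain or loss fitted against DMSO baseline.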

Measured: AC50

Chain of Broad substrate specificity ATP-binding cassette transporter ABCG2 (Homo sapiens) (Q9UNQ0 whole entry, looked up): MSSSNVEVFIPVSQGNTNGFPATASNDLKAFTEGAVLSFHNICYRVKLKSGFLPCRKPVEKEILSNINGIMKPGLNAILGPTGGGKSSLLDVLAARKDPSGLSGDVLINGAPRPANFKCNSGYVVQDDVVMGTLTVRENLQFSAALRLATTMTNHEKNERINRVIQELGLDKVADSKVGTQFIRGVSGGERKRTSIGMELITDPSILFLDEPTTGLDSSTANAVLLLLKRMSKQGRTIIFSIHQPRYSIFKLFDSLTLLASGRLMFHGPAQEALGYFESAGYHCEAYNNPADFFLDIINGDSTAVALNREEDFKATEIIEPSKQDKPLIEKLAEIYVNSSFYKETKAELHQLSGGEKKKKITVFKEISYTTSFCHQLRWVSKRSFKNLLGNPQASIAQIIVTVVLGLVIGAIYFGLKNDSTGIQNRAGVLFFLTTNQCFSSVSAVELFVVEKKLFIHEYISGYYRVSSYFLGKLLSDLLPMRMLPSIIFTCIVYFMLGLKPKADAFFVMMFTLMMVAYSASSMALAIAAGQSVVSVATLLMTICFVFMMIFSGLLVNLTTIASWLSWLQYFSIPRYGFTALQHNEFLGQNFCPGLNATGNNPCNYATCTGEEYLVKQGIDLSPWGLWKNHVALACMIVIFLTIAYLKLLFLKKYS

CON(C)C(=O)Nc1ccc(Cl)c(Cl)c1
active: [1] 26.6 µM | [3] 50 µM | [4] 72.7 µM | [8] 13.4 µM | [11] 43.1 µM | [12] 85 µM | [13] 78.2 µM | [15] 42 µM
not listed: [18] | [19]
inactive: all other assays above

C#CCOS(=O)OC1CCCCC1Oc1ccc(C(C)(C)C)cc1 (stereo not drawn)
inactive: [1] | [4] | [8] | [10] | [15] | [16] | [17]
active: [2] 20.5 µM | [3] 27.2 µM | [5] 27.4 µM | [6] 32 µM | [7] 50 µM | [9] 50 µM | [18] 14.9 µM | [11] 23.2 µM | [12] 23.6 µM | [13] 50 µM | [14] 29.1 µM

OC(c1ccc(Cl)cc1)(c1cncnc1)c1ccccc1Cl (stereo not drawn)
inactive: [5] | [8] | [10] | [13] | [16]
active: [1] 50 µM | [2] 87.6 µM | [3] 77.8 µM | [4] 13 µM | [6] 79 µM | [7] 72.4 µM | [9] 28.5 µM | [11] 89.4 µM | [12] 2.46 µM | [19] 12.6 µM | [14] 92.8 µM | [15] 61.5 µM | [17] 66.4 µM
